Data on 92 compounds can be found in PubChem BioAssay AID485344 (National Center for Advancing Translational Sciences (NCATS), 2010).

About 6,900 (2%) of roughly 340,000 compounds were called active. This excerpt belongs to a sample that is enriched for actives. A number with no mark means an inactive call. Cut-off read from the data, not from the text of the source: active = inhibition above about 30%; inactive = below that, where a call was filed.

D(2) dopamine receptor (Homo sapiens), sequence (P14416 whole entry, looked up): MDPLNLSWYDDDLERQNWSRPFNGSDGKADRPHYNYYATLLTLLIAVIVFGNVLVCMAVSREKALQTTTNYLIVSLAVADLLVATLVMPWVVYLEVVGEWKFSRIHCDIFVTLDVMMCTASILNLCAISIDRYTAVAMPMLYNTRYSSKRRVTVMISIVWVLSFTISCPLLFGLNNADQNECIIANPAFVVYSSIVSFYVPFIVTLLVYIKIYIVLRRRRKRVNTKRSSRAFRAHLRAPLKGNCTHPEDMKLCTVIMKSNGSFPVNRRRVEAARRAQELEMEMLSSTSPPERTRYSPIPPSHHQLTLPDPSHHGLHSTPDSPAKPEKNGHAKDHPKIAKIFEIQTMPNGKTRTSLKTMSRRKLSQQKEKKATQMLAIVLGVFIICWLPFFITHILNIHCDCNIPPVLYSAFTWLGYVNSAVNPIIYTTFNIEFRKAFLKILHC

The test has as its target D(2) dopamine receptor (Homo sapiens) (UniProt P14416). In words: HTS Assay for Allosteric Antagonists of the Human D2 Dopamine Receptor: Primary Screen for Antagonists. Note: 0% is about no effect. The settings on record: HEK293 TREx D2 cells, calcium flux, dopamine EC80; at 10 µM; hits give high values. The text has this:
NIH Chemical Genomics Center [NCGC] NIH Molecular Libraries Probe Centers Network [MLPCN] MLPCN Grant: NS064831-01 Assay Submitter (PI): David Sibley Dopamine receptors (DARs) are involved in the etiology and/or therapy of a number of neuropsychiatric and endocrine disorders. For instance, all receptor-based antiparkinsonian drugs work via stimulating the D2 DAR subtype whereas all FDA-approved antipsychotic agents are antagonists of this receptor. […] There are three different types of allosteric modulators that we are seeking, two of which will stimulate or augment receptor signaling, allosteric agonists and potentiators, while the third, allosteric antagonists, will attenuate receptor signaling. The present primary screening assay measures compound antagonism after an EC80 addition of dopamine by tracking calcium flux in a […], inducible Hek293 Trex D2 cell line.
Freshly passaged cells are plated in 1536 well black, clear bottom plates at a density of 4000 cells/well in 3 ul of complete media containing 1x tetracycline inducer. After an overnight incubation at 30 C in 5% CO2, cells are loaded with 2 ul of the no wash Calcium Assay Kit (ABD Bioquest) and incubated at room temperature for 30 to 90 minutes. Agonist read: A 10 cycle (1 second/cycle) baseline measurement is taken and then the FDSS online 1536 pintool delivers 23 nl of compound library (as well as dopamine controls) to the plate. The plate is measured for kinetically at 1 cycle/sec for 180 seconds. Following the 180 second read, 1 ul of an EC80 (negative modulation assay) is delivered by an onboard pipette head. Measurements are taken kinetically for an additional 180 seconds.
For `CC1CC(C)CN(C/C=C/c2ccccc2[N+](=O)[O-])C1` (configuration not stated), the inhibition is 7.28%.
The figure for `COc1ccc(C2(C)ON(c3ccccc3C(F)(F)F)C2=O)cc1` (configuration not stated) is -4.74%; for `CCCn1cc(SCC(N)=O)c2ccccc21` it is 31.1% (active).
Take `CCC(=O)c1ccc(OCC(=O)N(CC)CC2COc3ccccc3O2)cc1` (configuration not stated): the inhibition was -1.9%.
For `COc1cccc(CNC(=O)COC(=O)CN2C(=O)NC3(CCCCC3C)C2=O)c1` (configuration not stated), the inhibition is 4.18%.
Regarding `O=S(=O)(Nc1ccc2nc(N3CCOCC3)sc2c1)c1ccccc1`, the inhibition is -2.59%.
The figure for `Cc1cc(=O)oc2c3c(cc(OCC(=O)N[C@H](C(=O)O)c4ccccc4)c12)OC(C)(C)CC3` is 3.15%; for `O=C1C2CCCN2C(=O)N1CCCCN1CCN(c2cccc(C(F)(F)F)c2)CC1` (configuration not stated) it is 106% (active); for `CCc1ccc(N2CC(C(=O)N3CCCCCC3)CC2=O)cc1` (configuration not stated) it is -11.6%.
The figure for `CC(=O)Nc1ccc(S(=O)(=O)N2CCC(C(=O)N[C@@H](Cc3ccccc3)C(=O)O)CC2)cc1` is -23.4%; for `COc1cc(-c2nnn(CC(=O)NCc3ccccc3)n2)cc(OC)c1OC` it is -2.02%; for `Cc1ccc(S(=O)(=O)N2CCCCC2)cc1NC(=O)[C@@H]1CCCN1C(=O)c1cccs1` it is -14.3%.
For `CC(C)Cc1nnc(NC(=O)CCNC(=O)c2ccccc2Cl)s1` the value was -3.78%; for `CCN1CCCC1Cn1cnc2c([nH]c3cc(OC)ccc32)c1=O` (configuration not stated), 24.3%.
`CCCCn1c(O)c(N=NC(=O)Cn2c(C(F)(F)F)nc3ccccc32)c2ccccc21`: the inhibition is 16.8%.
On to `COc1cc(CNCc2ccc(OC)c3ccccc23)cc(OC)c1OC`, for which the inhibition is 33% (active).
The figure for `Cc1ccc(/C=C/C(=O)OCC(=O)Nc2cccnc2Cl)cc1` is 13%; for `CC(C)Cn1c(N2CCN(C(=O)/C=C/c3ccccc3)CC2)nc2ccccc21` it is -10.5%.
The figure for `Cc1nnsc1C(=O)N/N=C/c1ccccc1Cl` is -8.27%; for `COc1ccc(CNC(=O)Cc2ccc(-c3ccccc3)cc2)cc1OC` it is 20.3%.
The figure for `O=C(CNC(=O)C(c1ccccc1)c1ccccc1)N/N=C\c1ccc2c(c1)OCO2` is 34.6% (active); for `CNC(=O)C(NC(=O)c1ccccc1)=C(C)C` it is -6.51%; for `COC(=O)Cc1ccc(OCC(=O)NC2CCCC2)cc1` it is 0.938%.
Turning to `Cc1oc(-c2ccccc2F)nc1CS(=O)CC(=O)NCCN1CCCCC1C` (configuration not stated), the inhibition is -10.8%.
With `O=C(Cc1ccc(S(=O)(=O)N2CCOCC2)s1)N1CCN(c2ccc(C(F)(F)F)cc2[N+](=O)[O-])CC1`, the inhibition was -7.45%.
On to `COc1ccccc1C(=O)NC(CCSC)C(=O)N1CCN(C(C)=O)CC1` (configuration not stated), for which the inhibition was 17.9%.
The figure for `O=C(CCc1ccccc1)Nc1ncc([N+](=O)[O-])s1` is -6.9%; for `Cc1cccc(CN2CCC(CNC(=O)Nc3ccc(F)c(Cl)c3)CC2)c1` it is -7.23%; for `O=C(CNS(=O)(=O)c1ccccc1)N1CCN(C(=O)c2ccco2)CC1` it is -2.75%.
Regarding `CCC(C(=O)OCC(=O)Nc1c(Cl)cc(Cl)cc1Cl)c1ccccc1` (configuration not stated), the inhibition is -3.7%.
For the compound `O=C1COc2ccc(C(=O)CSc3ccc(Br)cc3)cc2N1`, the inhibition is 11.8%.
As to `COc1cc2[nH]c(=O)n(CCC(=O)NC3CCN(Cc4ccccc4)CC3)c(=O)c2cc1OC`, the inhibition is -8.24%.
On to `CC(C)CN(C(=O)c1ccc2c(c1)OCO2)C1CCS(=O)(=O)C1` (configuration not stated), for which the inhibition is -6.59%.
As to `NS(=O)(=O)c1ccc(CNC(=O)c2cccc(S(=O)(=O)N3CCc4ccccc43)c2)cc1`, the inhibition is 41% (active).
Take `c1cnc(N2CCN(c3ccc4ccccc4n3)CC2)nc1`: the inhibition was -7.91%.
The figure for `CCCCN(C(=O)CSCC(=O)Nc1ccc(OC)cc1)c1c(N)n(CCC)c(=O)[nH]c1=O` is 9.85%; for `Cc1ccc(NC(=O)Nc2cc(-c3ccccc3)nn2C)cc1Cl` it is -13.2%; for `NS(=O)(=O)c1ccc(NC(=O)COC(=O)c2ccco2)cc1` it is 38.5% (active).
The figure for `CC(=O)Nc1cccc(C(=O)OCC(=O)Nc2nnc(-c3ccccc3)o2)c1` is -0.603%.
In the case of `O=C(NCCCN1CCCCCC1)C1CC(=O)N(C2CCCC2)C1` (configuration not stated), the inhibition was -15.4%.
`COc1cccc(OC)c1OCCN1CCN(C(=O)c2ccco2)CC1`: the inhibition was 63.6% (active).
With `Cc1ccc(CN2CCN(/N=C/c3cccnc3)CC2)c(C)c1`, the inhibition is -10.4%.
For the compound `CCOC(=O)c1sc2nc(CSc3ccccc3)[nH]c(=O)c2c1C`, the inhibition is 20.4%.
The figure for `CCN(C(=O)CN1C(=O)/C(=C/c2ccc(F)cc2)SC1=S)C1CCS(=O)(=O)C1` (configuration not stated) is -6.17%.
The figure for `CCCCn1c(N)c(N(CCC(C)C)C(=O)COC(=O)c2ccc(CC)cc2)c(=O)[nH]c1=O` is -24%.
The figure for `CCNC(=O)N1CCN(S(=O)(=O)c2ccc3c(c2)OCCCO3)CC1` is 11.7%; for `CCn1c(SCC(=O)Nc2nccs2)nnc1-c1ccco1` it is 83% (active); for `CCN(CC)CCCNC(=O)c1ccc2c(=O)n(Cc3ccc4c(c3)OCO4)c(=S)[nH]c2c1` it is 16.5%.
In the case of `O=C(CSc1nc(C2CC2)nc2ccccc12)Nc1cccc(O)c1`, the inhibition was 6.46%.
Turning to `O=C(CSc1ccccc1)Nc1cccc(S(=O)(=O)N2CCOCC2)c1`, the inhibition was 12.8%.
On to `O=C(C1CC(=O)N(c2ccc(Br)cc2)C1)N1CCCC1` (configuration not stated), for which the inhibition was -3.05%.
The figure for `Cc1ccc(OCC(=O)N2CCN(S(=O)(=O)c3ccc(Cl)s3)CC2)cc1C` is -12%; for `Fc1ccc(NC(=S)N2CCc3[nH]c4ccccc4c3C2)cc1` it is -0.813%.
The figure for `CC(NC(=O)c1ccccc1F)c1cccc2ccccc12` (configuration not stated) is 10.4%; for `COc1ccc(CCNC(=O)COC(=O)Cc2cccc(F)c2)cc1` it is 6.51%; for `CCCCSc1[nH]c(=O)c(C(=O)OCC)cc1C#N` it is 30.2% (active).
For `O=C(Nc1cccc(C(=O)NC2CC2)c1)c1ccc(F)c(S(=O)(=O)N2CCOCC2)c1` the value was -7.88%.
`O=C(COc1ccc2c(c1)CCC2)N1CCN(c2ccc(F)cc2)CC1`: the inhibition was 3.48%.
With `COc1ccc(C(CNC(=O)c2cccc(S(=O)(=O)Nc3ccccc3Cl)c2)N2CCOCC2)cc1` (configuration not stated), the inhibition was -9.15%.
With `CCCc1nc2ccccc2c(C(=O)OCc2nnc(-c3cc(OC)c(OC)c(OC)c3)o2)c1CC`, the inhibition is 38% (active).
As to `CC(CCc1ccc(O)cc1)NCc1ccc(Cl)cc1Cl` (configuration not stated), the inhibition was 57% (active).
Turning to `CCOC(=O)CNc1nc(Cl)nc(Nc2ccccc2)n1`, the inhibition was 6.97%.
Turning to `O=C(c1ccccc1)c1ccc2nc(N3CCCCC3)c3nncn3c2c1`, the inhibition is -2.11%.
The figure for `CCOC(=O)N1CCN(C(=O)COC(=O)c2cccc(S(C)(=O)=O)c2)CC1` is -13.9%.
The figure for `Cc1ccc2nc(NC(=O)CSc3nc(=O)n(CCCN(C)C)c4c3CCC4)sc2c1` is 7.56%.
The figure for `O=C(COC(=O)CCCSc1nc2ccccc2[nH]1)Nc1ccc(Oc2ccccc2)cc1` is 38.2% (active); for `COc1ccc([C@H]2CC(=O)C=C(c3ccc(OC(F)(F)F)cc3)C2)cc1OC` it is 10.4%.
In the case of `O=C(COC(=O)c1ncc(Cl)c(Cl)c1Cl)NCc1ccccc1`, the inhibition was 6.01%.
For `N#CCCN(C(=O)COC(=O)C1CCN(c2ccc(C(F)(F)F)cn2)CC1)c1ccc(F)cc1` the value was 5.59%.
For `CCOC(=O)COc1cc(O)c2c(=O)cc(-c3ccccc3)oc2c1` the value was 3.55%.
The figure for `COc1ccc(/C=C/CN2CCCC(C(=O)c3cc(F)ccc3F)C2)cc1` (configuration not stated) is 34.2% (active); for `Cc1cccc(OCC(O)CN2CCN(S(=O)(=O)c3ccc(C)cc3C)CC2)c1` (configuration not stated) it is -1.31%; for `Clc1ccc(CN2CCCCCC2)cc1Cl` it is 26.4%.
On to `COc1ccc(C2=NN(C(=O)CSc3nc(=O)n4ccc(C)cc4n3)C(c3ccc(C)cc3)C2)cc1` (configuration not stated), for which the inhibition is -6.53%.
The figure for `CCOC(=O)c1sc2nc(SC)nc(-c3ccccc3)c2c1N` is 30.8% (active); for `COc1ccc(CN2CCN(Cc3cn(C)nc3-c3ccccc3)CC2CCO)c(C)c1C` (configuration not stated) it is 33.2% (active); for `CSCCC(NC(=O)COc1ccccc1)C(=O)N(C)CC(=O)Nc1ccc(C)cc1` (configuration not stated) it is -24.9%.
Consider `CCN1CCN(CCCCOc2ccccc2F)CC1`, for which the inhibition is 3.79%.
For `S=C(Nc1cccc(Cl)c1)Nc1ccc2cn[nH]c2c1` the value was -2.72%.
For the compound `O=C(Nc1ccccn1)C1CCN(S(=O)(=O)c2ccc3c(c2)OCCO3)CC1`, the inhibition was -2.31%.
For `CCCC(C)NC(=O)C1CCN(C(=O)C2CC(=O)N(c3ccc(C)cc3)C2)CC1` (configuration not stated), the inhibition is 33% (active).
In the case of `Cn1nnnc1SCC(=O)Nc1nc2ccccc2s1`, the inhibition was 5.01%.
The figure for `S=C(Nc1cccc(Cl)c1)Nc1ccc2c(c1)OCCO2` is 3.88%; for `CCCn1nc(C(=O)Nc2ccc3nc(C)sc3c2)c2ccccc2c1=O` it is 31% (active).
For `CCN(C(=O)CSc1ncnc2sccc12)c1c(N)n(Cc2ccccc2)c(=O)[nH]c1=O` the value was -15.3%.
For `CN(CC(=O)Nc1ccc(OC(F)(F)F)cc1)C(=O)C1CCC1` the value was -3.8%; for `O=C(C1Cc2ccccc2CN1C(=O)c1ccco1)N1CCN(c2ccccc2)CC1` (configuration not stated), -4.55%; for `COc1ccc(Cc2nnc(NC(=O)c3cc(OC)c(OC)c(OC)c3)s2)cc1OC`, 34.9% (active).
`CCCn1nc(C(=O)NNC(=O)CCOc2ccccc2OCC)c2ccccc2c1=O`: the inhibition was 17.8%.
For `Cc1c(CN2CC[C@@H](N3CCN(c4ccccn4)CC3)[C@H](O)C2)[nH]c2ccc(F)cc12` the value was 51.4% (active); for `COc1ccc(-n2c(SCC(=O)NCc3cccs3)nnc2-c2ccoc2C)cc1`, 42.5% (active); for `O=S(=O)(NCCCCCCNS(=O)(=O)c1c(F)cccc1F)c1ccc2c(c1)OCCO2`, -4.68%.
